Reference: PubChem BioAssay (NCI)
About 83,000 compounds went through this panel and 20% of them were active in at least one assay; those are over-represented in the sample as a whole.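 Each cell line was grown in a 96-well plate and treated with one concentration of compound for 48 hours. Values below 10 were considered active.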 Unmarked numbers belong to inactive results. Activity calls are given as the source filed them.

Assays:
Assay in all cases: NCI-60 one-dose screen, 48 h (100 = growth as untreated, 0 = no growth, -100 = all killed)
Conditions in all cases: 10 µM unless noted
HCT-15 colon = tested on: HCT-15 colon
HT29 colon = tested on: HT29 colon
SNB-75 CNS = tested on: SNB-75 CNS
SNB-19 CNS = tested on: SNB-19 CNS
U251 CNS = tested on: U251 CNS
PC-3 prostate = tested on: PC-3 prostate
SK-MEL-5 melanoma = tested on: SK-MEL-5 melanoma
UACC-62 melanoma = tested on: UACC-62 melanoma
LOX IMVI melanoma = tested on: LOX IMVI melanoma
SK-MEL-28 melanoma = tested on: SK-MEL-28 melanoma

| Compound | growth (HCT-15 colon) | growth (HT29 colon) | growth (SNB-75 CNS) | growth (SNB-19 CNS) | growth (U251 CNS) | growth (PC-3 prostate) | growth (SK-MEL-5 melanoma) | growth (UACC-62 melanoma) | growth (LOX IMVI melanoma) | growth (SK-MEL-28 melanoma) |
| --- | --- | --- | --- | --- | --- | --- | --- | --- | --- | --- |
| CCOC(=O)c1ccc(NC(=O)c2nc(-c3cc(OC)c(OC)c(OC)c3)n(-c3ccc(Cl)cc3)n2)cc1 | 93.2% | 89.9% | 81% | 88.8% | 93.8% | 77.5% | 63.6% | 77.7% | 91.8% | 95% |
| CC(=O)/C(=C\c1c(-c2ccccc2)[nH]c2ccccc12)S(C)(=O)=O | 19.3% | 4.54% (active) | -28.8% (active) | 23.2% | 15.3% | 21.6% | -6.28% (active) | 17.5% | 33.1% | – |
| O=C(O)CCN1C(=O)/C(=C/C(Cl)=C/c2ccccc2)SC1=S | -50.3% (active) | 10.1% | 13.2% | 34.5% | 20.8% | 47% | 38.9% | 16.1% | -32.4% (active) | 13.9% |
| Fc1cnccc1C1CC(c2ccc(N3CCNCC3)cc2)=NN1 (stereo unspecified) | 97.6% | 60.2% | 101% | 97.5% | 95.1% | 70.3% | 85.8% | 81.9% | 94.3% | 116% |
| Nc1[nH]n2cc(-c3ccccc3)nc2c1N=Nc1ccc(S(N)(=O)=O)cc1 | 22.8% | 38.8% | 1.09% (active) | 60.4% | 38.7% | 32.4% | 26.8% | 31.3% | 17.4% | – |
| CCOC(=O)c1c(NC(=O)c2ccc(Cl)cc2)sc2c(CN(C)C)c(O)ccc12 | -1.49% (active) | 23% | 79.2% | 79.5% | 54.4% | 72.9% | 87.4% | 103% | 60.6% | – |
| O=C(Nc1nc2cc(C(=O)N3CCN(C(c4ccccc4)c4ccccc4)CC3)ccc2o1)c1ccc(NC2CCCCC2)c([N+](=O)[O-])c1 | 35.1% | 62.2% | 71.7% | 48.3% | 32.5% | 53.9% | 49.7% | 45.8% | 45.5% | – |
| COc1cc(-c2nccc3[nH]c(-c4ccc5cc[nH]c5c4)nc23)cc(OC)c1OC | -7.01% (active) | -37.8% (active) | 18.9% | 34.8% | -16.3% (active) | -0.946% (active) | -38.4% (active) | 27.4% | -67.5% (active) | – |
| COc1ccc(C(=O)N2c3ccccc3Sc3ccccc32)c(OC)c1 | 19.2% | -0.815% (active) | 18.5% | 31.7% | 24.5% | 10.5% | 19% | 13.8% | 37.8% | 57.9% |
| CCCOC(=O)Nc1nc2ccc(SCC(C)C)cc2s1 | 26.6% | 15.9% | 28.6% | 53.9% | 49.2% | 45.9% | 27.6% | 18.9% | 40.8% | 64.9% |
| Cc1ccc(Nc2cc(N)nc(N)n2)cc1Cl | 97.1% | 98.2% | 80.2% | 104% | 97.3% | 94.2% | 97.5% | 90.8% | 97.3% | – |
| C=C1C(=O)O[C@H]2[C@H]1CC/C(COC(=O)c1cc3ccccc3s1)=C\CC[C@@]1(C)O[C@@H]21 | -62.4% (active) | -75.4% (active) | -7.28% (active) | -9.05% (active) | -82.6% (active) | -56% (active) | -93.8% (active) | -61.1% (active) | -83.7% (active) | – |
| CCN1C(=S)N(c2ccccc2)C2C1NN=c1s/c(=C3\C(=O)N(C(C)C)c4ccccc43)c(=O)n12 (stereo unspecified) | 93.3% | 69.6% | 61% | 81.9% | 64.6% | 79.3% | 92.1% | 83.5% | 47.5% | – |
| CN(C)S(=O)(=O)c1cccc(C(=O)Nc2nc(-c3ccc(F)c(F)c3)cs2)c1 | 61.3% | 74.3% | 75.5% | 92% | 55.1% | 39.1% | 2.37% (active) | 45.9% | 71.9% | – |
